Among all 5,500 compounds or so, about 2,000 (36%) were called active. Roughly 18% stayed inconclusive and do not appear here. Rule as the data show it: active = normalized growth mostly below about 0.91 (no sharp cut-off); inconclusive = no clear call, values can overlap the other calls; inactive = mostly above about 0.92. The list shows a part of the results.
Experiment: chemical genetic growth profiling, strain panel (AID 1159580);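 also: tested at 20 µM; growth read once vehicle control cultures reached saturation at 30 °C; 1 = growth at the plate median or of vehicle wells; lower values mean less growth of the strain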
Conditions: S. cerevisiae deletion strains, growth OD
[1] = locus YDL101C, strain DUN1, stronger effect = lower value
[2] = locus YHR030C, strain SLT2, stronger effect = lower value
[3] = locus YJR075W, strain HOC1, stronger effect = lower value
[4] = locus YMR263W, strain SAP30, stronger effect = lower value
[5] = locus YMR307W, strain GAS1, stronger effect = lower value
[6] = locus YNL153C, strain GIM3, stronger effect = lower value
[7] = locus YPL241C, strain CIN2, stronger effect = lower value

Measured: normalized growth

ON=C(c1cccs1)c1cccs1
inactive: locus YAL013W, strain DEP1, stronger effect = lower value 0.947 | locus YBR229C, strain ROT2, stronger effect = lower value 0.94 | [1] 0.94 | locus YDL134C, strain PPH21, stronger effect = lower value 0.989 | locus YDR150W, strain NUM1, stronger effect = lower value 0.921 | locus YEL061C, strain CIN8, stronger effect = lower value 0.947 | locus YGR078C, strain PAC10, stronger effect = lower value 0.928 | locus YHR087W, strain rtc3, stronger effect = lower value 0.965 | locus YJR043C, strain POL32, stronger effect = lower value 0.944 | [3] 0.927 | locus YLR058C, strain SHM2 (second series), stronger effect = lower value 0.959 | locus YML094W, strain GIM5, stronger effect = lower value 0.903 | locus YMR219W, strain ESC1, stronger effect = lower value 0.963 | [4] 0.957 | locus YNL128W, strain TEP1, stronger effect = lower value 1 | [6] 0.958 | locus YNL298W, strain CLA4 (second series), stronger effect = lower value 0.893 | locus YNR030W, strain Alg12, stronger effect = lower value 0.895 | locus YOL006C, strain TOP1, stronger effect = lower value 0.896 | locus YPL055C, strain LGE1, stronger effect = lower value 0.941 | [7] 0.876
active: [2] 0.383 | locus YLR039C, strain RIC1, stronger effect = lower value 0.62 | locus YLR085C, strain ARP6, stronger effect = lower value 0.673 | locus YLR262C, strain YPT6, stronger effect = lower value 0.657 | [5] 0.657 | locus YNL322C, strain KRE1, stronger effect = lower value 0.924 | locus YPR135W, strain CTF4, stronger effect = lower value 0.637

O=C1NC(=O)C(c2ccccc2[N+](=O)[O-])=C1Nc1ccc(O)c(Cl)c1
inactive: locus YAL040C, strain CLN3, stronger effect = lower value 0.951 | locus YCL061C, strain MRC1 (second series), stronger effect = lower value 0.974 | locus YDR363W, strain ESC2, stronger effect = lower value 0.964 | locus YER002W, strain NOP16, stronger effect = lower value 0.98 | [3] 1 | [4] 0.99 | [5] 1.04 | [6] 0.971 | locus YNL175C, strain NOP13, stronger effect = lower value 0.953 | locus YNL197C, strain WHI3, stronger effect = lower value 0.981 | locus YNL224C, strain SQS1, stronger effect = lower value 0.996 | locus YOR083W, strain WHI5 (second series), stronger effect = lower value 0.943 | [7] 0.982

O=[N+]([O-])c1cc(Cl)cc([N+](=O)[O-])c1Nc1ccccc1
inactive: locus YAR019C, strain CDC15, stronger effect = lower value 0.924 | locus YBL105C, strain PKC1, stronger effect = lower value 0.927 | locus YBR135W, strain CKS1, stronger effect = lower value 0.916 | locus YBR136W, strain MEC1, stronger effect = lower value 0.923 | locus YBR160W, strain CDC28, stronger effect = lower value 0.918 | locus YDL017W, strain CDC7, stronger effect = lower value 0.937 | locus YDL028C, strain MPS1, stronger effect = lower value 0.925 | [1] 0.919 | locus YDL108W, strain KIN28, stronger effect = lower value 0.935 | locus YDL132W, strain cdc53, stronger effect = lower value 0.91 | locus YDL214C, strain PRR2, stronger effect = lower value 0.986 | locus YDR052C, strain DBF4, stronger effect = lower value 0.94 | locus YDR054C, strain cdc34, stronger effect = lower value 0.893 | locus YDR226W, strain ADK1, stronger effect = lower value 0.934 | locus YDR477W, strain SNF1, stronger effect = lower value 0.949 | locus YER123W, strain YCK3, stronger effect = lower value 0.975 | locus YER133W, strain GLC7, stronger effect = lower value 0.977 | locus YFL009W, strain cdc4, stronger effect = lower value 0.917 | locus YFL029C, strain CAK1, stronger effect = lower value 0.929 | locus YFR003C, strain YPI1, stronger effect = lower value 0.938 | locus YFR019W, strain FAB1, stronger effect = lower value 0.963 | locus YFR028C, strain CDC14, stronger effect = lower value 0.942 | locus YGR040W, strain KSS1, stronger effect = lower value 0.963 | locus YGR052W, strain FMP48, stronger effect = lower value 1.1 | locus YGR092W, strain DBF2, stronger effect = lower value 0.89 | locus YHR079C, strain IRE1, stronger effect = lower value 0.976 | locus YHR082C, strain KSP1, stronger effect = lower value 0.997 | locus YHR205W, strain SCH9, stronger effect = lower value 0.965 | locus YIL147C, strain SLN1, stronger effect = lower value 0.933 | locus YJL095W, strain BCK1, stronger effect = lower value 0.921 | locus YJL128C, strain PBS2, stronger effect = lower value 0.916 | locus YJL157C, strain FAR1, stronger effect = lower value 0.957 | locus YJR016C, strain ILV3, stronger effect = lower value 0.936 | locus YJR066W, strain TOR1 (second series), stronger effect = lower value 0.946 | locus YJR066W, strain TOR1, stronger effect = lower value 0.969 | locus YKL048C, strain ELM1, stronger effect = lower value 0.93 | locus YKL067W, strain YNK1, stronger effect = lower value 0.982 | locus YKL101W, strain HSL1, stronger effect = lower value 0.96 | locus YKL193C, strain SDS22, stronger effect = lower value 0.932 | locus YKL203C, strain TOR2, stronger effect = lower value 0.989 | locus YLR113W, strain HOG1, stronger effect = lower value 0.923 | locus YLR133W, strain CKI1, stronger effect = lower value 0.954 | locus YLR403W, strain SFP1, stronger effect = lower value 0.992 | locus YML070W, strain DAK1, stronger effect = lower value 0.987 | locus YMR001C, strain CDC5, stronger effect = lower value 0.929 | locus YMR205C, strain PFK2 (second series), stronger effect = lower value 0.998 | locus YMR277W, strain FCP1, stronger effect = lower value 0.936 | locus YNL006W, strain LST8, stronger effect = lower value 0.926 | locus YNL020C, strain ARK1, stronger effect = lower value 0.928 | locus YNL161W, strain CBK1, stronger effect = lower value 0.92 | locus YNL183C, strain NPR1, stronger effect = lower value 0.992 | locus YNL207W, strain RIO2, stronger effect = lower value 0.935 | locus YNL222W, strain SSU72, stronger effect = lower value 0.936 | locus YNL307C, strain MCK1 (second series), stronger effect = lower value 0.943 | locus YOL078W, strain AVO1, stronger effect = lower value 0.922 | locus YOL136C, strain PFK27, stronger effect = lower value 0.981 | locus YOR061W, strain CKA2, stronger effect = lower value 0.968 | locus YOR119C, strain RIO1, stronger effect = lower value 1.03 | locus YOR231W, strain MKK1, stronger effect = lower value 0.962 | locus YOR329C, strain SCD5, stronger effect = lower value 0.926 | locus YPL031C, strain PHO85, stronger effect = lower value 0.948 | locus YPL153C, strain RAD53, stronger effect = lower value 0.965 | locus YPL204W, strain HRR25, stronger effect = lower value 0.946 | locus YPL209C, strain IPL1, stronger effect = lower value 0.933 | locus YPL256C, strain CLN2, stronger effect = lower value 0.972 | locus YPR025C, strain CCL1, stronger effect = lower value 0.922 | locus YPR106W, strain ISR1, stronger effect = lower value 0.949 | locus YPR111W, strain DBF20, stronger effect = lower value 0.934 | strain NNK1, stronger effect = lower value 0.954 | strain TSCII, stronger effect = lower value 0.915
active: [2] 0.824
